PubChem BioAssay (Tox21)
Inconclusive results are not listed. A number with no mark means an inactive call. Calls follow the shape of the dose curve; as a rule, active = well fitted cell-killing curve with a large enough effect in the repeat runs; inconclusive = weak or mixed curves, or effect the other way; inactive = flat fitted curve, though single readings scatter.

experiment: qHTS RealTime-Glo MT Cell Viability Assay in HEK293 cells - 32 hour (AID 1224868); conditions: RealTime-Glo luminescence; series mostly up to 76.8 µM; activity change, negative = cytotoxic: at the top concentration; also: top concentration of the series differs between compounds; nearly all actives have a fitted effect of over 50% in size
Text: National Center for Advancing Translational Sciences [NCATS]
NIH Chemical Genomics Center [NCGC]
U.S. Environmental Protection Agency [EPA]
National Institutes of Environmental Health Sciences [NIEHS]
National Toxicology Program [NTP]
U.S. Food and Drug Administration [FDA]
Measure of cell viability is critical in the cell-base assay. Analysis of cell viability is necessary for the characterization of cell responses to cytotoxic drugs and environmental stress. A RealTime-Glo MT Cell Viability Assay to monitor cell viability in real time of continues cell culture during 40 hours of compound treatment was used to screen Tox21 10K library compounds in Hek293 cells. The RealTime-Glo MT Cell Viability Assay is a nonlytic, homogeneous, bioluminescent method to measure cell viability in real time using a simple, plate-based method. The assay involves adding NanoLuc luciferase and a cell-permeant prosubstrate to cells in culture. Viable cells reduce the proprietary prosubstrate to generate a substrate for NanoLuc luciferase. This substrate diffuses from cells into the surrounding culture medium, where it is rapidly used by the NanoLuc Enzyme to produce a luminescent signal. The signal correlates with the number of viable cells, making the assay well suited for cytotoxicity studies.
Tox21 Assay Protocol Summary:
The mixture of Hek293 cell suspension and reagents were dispensed at 600cells/6 ul/well in 1536-well tissue culture treated black solid bottom plates using a Multidrop dispenser. After the assay plates were incubated at a 37 C/5% CO2 incubator for 5 hours, 23 nL of compounds dissolved in DMSO, positive and negative controls was transferred to the assay plate by a pintool work station. The plates were incubated at 37 C for 40 hours. The luminescence intensity were measured at 0h, 8h, 16h, 24h, 32h and 40h time points using ViewLux plate reader during compound treatment.
% is scaled to controls: 0 for no effect and ±100 for the full control effect.

Row | Structure (SMILES) | activity change, negative = cytotoxic
1 | CC(C)NCC(O)c1ccc2ccccc2c1 (stereo not given) | -6.08% [at 35.3 µM]
2 | O=C(Cl)c1ccccc1[N+](=O)[O-] | 14.6%
3 | C=C(C)C1CC=C(C)C(=O)C1 (stereo not given) | 16.1%
4 | C=CCN1C[C@H](C(=O)N(CCCN(C)C)C(=O)NCC)C[C@@H]2c3cccc4[nH]cc(c34)C[C@H]21 | -1.2% [at 35.3 µM]
5 | O/N=C/C=N/O | -1.56%
6 | CCN(CC)CCN | -0.485% [at 35.3 µM]
7 | Cc1ncc([N+](=O)[O-])n1CC(C)O (stereo not given) | -0.0752% [at 35.3 µM]
8 | CC(O)COC(C)(C)C (stereo not given) | 7.3%
9 | CC(=O)C1C(=O)C=C(C)OC1=O (stereo not given) | 3.1%
10 | CC(=O)O[Si](C)(OC(C)=O)OC(C)=O | 4.69%
11 | CN(C)CCN(C)CCO | 2.02%
12 | NCC1(Cc2noc(=O)[nH]2)CCCCC1 | 23.8%
13 | C=CC(=O)OCC1CCCO1 (stereo not given) | 6.71%
14 | C/C=C(\C)C(=O)OCCc1ccccc1 | -1.39%
15 | Cn1c(=O)c2c(ncn2CCO)n(C)c1=O | 1.78% [at 35.3 µM]
16 | COC(=O)CCCCC(CCSS/C(CCO)=C(\C)N(C=O)Cc1cnc(C)nc1N)SC(C)=O (stereo not given) | 1.63% [at 35.3 µM]
17 | CCCCOCCOC(=O)COc1ccc(Cl)cc1Cl | 0.0547%
18 | O=Cc1ccccc1Cl | 3.72%
19 | COc1cc(OC)nc(O[C@H](C(=O)O)C(OC)(c2ccccc2)c2ccccc2)n1 | 3.41% [at 35.3 µM]
20 | C=CCCCCCCCCC(=O)OCCCC | 5.2%

Row | Structure (SMILES) | activity change, negative = cytotoxic
21 | Cc1c(N)cccc1Cl | 6.44%
22 | N#Cc1cscn1 | 13.4%
23 | OCC1(CO)COCOC1 | -1.04%
24 | OC1(c2ccc(Cl)cc2)CCNCC1 | 4.43% [at 35.3 µM]
25 | Nc1nnnn1-c1ccccc1 | 7.83% [at 35.3 µM]
26 | c1ccc2cnccc2c1 | 8.57%
27 | CC1CC(=O)CC(C)(C)C1 (stereo not given) | 6.88%
28 | Cc1cc(C)c(C(=O)O)c(C)c1 | -0.191%
29 | O=C1c2ccccc2C(=O)c2cc(Cl)ccc21 | -1.41% [at 6.97 µM]
30 | C=C(C)c1cccc(C(C)(C)N=C=O)c1 | 3.38%
31 | CCCCCc1cccc(=O)o1 | 5.77%
32 | CC(CO)(CO)CO | 3.49%
33 | COc1ccc2c(c1)c1c3n2CCN(C)C3=NCC1 | 17.6% [at 35.3 µM]
34 | Cc1ccc(C)c([N+](=O)[O-])c1 | 14.2%
35 | C[C@@H](O)C(=O)O | 5.87%
36 | CC(=O)O[C@H]1C[C@@H]2CC[C@@]1(C)C2(C)C | 4.23%
37 | CN1C[C@@H]2C[C@H]1CN2c1cc2c(cc1F)c(=O)c(C(=O)O)cn2C1CC1 | 9.47% [at 15.8 µM]
38 | C/C=C(\C)C(C)=O | 0.132%
39 | CC(O)CC(C)O (stereo not given) | 0.0062%
40 | CC1CCc2c(N3CCC(O)CC3)c(F)cc3c(=O)c(C(=O)O)cn1c23 (stereo not given) | -6.99% [at 35.3 µM]
